AmpC detergent: inhibitors of E. coli AmpC beta-lactamase with detergent. 370,000 tested, 0.041% active. AmpC hydrolysis of nitrocefin, absorbance 480 nm, 0.01% Triton. AID 485294. Potency, µM (highest dose often 114 µM), for inactives: at the top dose activity change, negative = inhibition, usual class: inhibitors. P00811;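 note: 0% = no-compound wells and -100% = no-enzyme wells; nearly all actives have a fitted effect of over 25% in size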
Target sequence (P00811 whole entry, looked up): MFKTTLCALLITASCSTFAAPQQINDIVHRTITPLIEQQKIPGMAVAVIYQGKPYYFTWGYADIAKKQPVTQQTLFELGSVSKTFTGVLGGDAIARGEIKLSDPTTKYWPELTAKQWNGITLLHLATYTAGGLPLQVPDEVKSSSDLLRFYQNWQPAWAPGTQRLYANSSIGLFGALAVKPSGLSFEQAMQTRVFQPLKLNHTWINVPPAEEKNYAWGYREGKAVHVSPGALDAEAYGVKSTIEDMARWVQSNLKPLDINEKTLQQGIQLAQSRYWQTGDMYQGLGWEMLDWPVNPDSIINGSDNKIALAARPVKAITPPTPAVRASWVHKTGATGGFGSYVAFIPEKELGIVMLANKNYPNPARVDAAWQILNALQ
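20 mM phosphate pH 7.0 + 0.01% (detergent screen) or 0.0001% Triton X-100; 5.3 nM AmpC reagent; cpd preinc 15 min RT; nitrocefin (800 uM stock) to start; A480 q20 s × 4 min; Activity was normalised to no-enzyme and no-compound control wells.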
AmpC no deterg: AmpC beta-lactamase inhibition without detergent. 330,000 tested, 0.52% active. Potency, µM (doses to about 57.1 µM), for inactives: top-dose activity change, negative = inhibition, usual class: inhibitors. AmpC nitrocefin hydrolysis, absorbance 480 nm, 0.0001% Triton. P00811;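 note: plate controls were no compound for no effect and no enzyme for full effect; nearly all actives have a fitted effect of over 20% in size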
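AmpC (5.3 nM in the dispensed reagent) in 20 mM phosphate pH 7.0 with 0.01% (detergent screen) or 0.0001% Triton X-100 was preincubated with compounds for 15 min at room temperature. Nitrocefin was then added from an 800 uM solution, and hydrolysis was followed at 480 nm.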
Sm TGR inh: blocks Schistosoma mansoni thioredoxin glutathione reductase. AID 485364. purified TGR, DTNB reduction, TNB absorbance 405 nm. Potency, µM (highest dose often 114 µM), for the others: top-dose activity change, negative = inhibition, most hits filed as inhibitors. 360,000 tested, 3% active; note: nearly all actives have a fitted effect of over 60% in size
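TGR 20 nM + NADPH 100 uM (dispensed conc.), cpd preinc 15 min RT; start with NADPH (500 uM addition) then DTNB (15 mM addition). Kinetic TNB absorbance, 405 nm filter. Four-parameter Hill fit across titration.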
The depositor's hits bear a star; ? = inconclusive; . = no result given; [ ] = another dose, or the depositor's remark. Sampled rows, rich in hits. Any-hit rate of the full collection: about 3.3%. Calls come from the whole dose curve; as a rule, active = well fitted curve in the direction sought with a large enough effect; inconclusive = small, poorly fitted or top-dose-only effect, or another doubt; inactive = no such curve, though single readings can be large; an effect the other way counts as inactive or inconclusive. Unless noted, % is set by controls: 0 for no effect and ±100 for the full control effect; potency is the fitted concentration of half-maximal effect.

SMILES	AmpC detergent	AmpC no deterg	Sm TGR inh
CCN1CCOC(=O)C1CC(=O)Nc1ccc(C(C)=O)cc1 (stereo unspecified)	-0.3%	.	22.4µM*
CC(C)CC1C(C#N)=C(N)OC2=C1C(=O)CC(c1ccccc1)C2 (stereo unspecified)	?	28.2µM*	0.5%
Cc1ccc(NC(=O)Cn2nc3c(cc2=O)CCCC3)cc1Cl	5.8%	.	0.5%
CC(=O)Nc1cccc(NC(=O)CSc2nnc3ccc(-c4ccncc4)nn23)c1	-15.4%	-1.0%	-2.8%
O=C(NNC(=S)NCc1ccco1)c1cccs1	-0.6%	-4.5%	8.8%
CCc1nn(CC(=O)NCCOC)c(=O)c2cc3cc(F)ccc3n12	-0.6%	.	-4.5%
Cc1ccc2onc(CNC(=O)NCc3ccc(Cl)cc3)c2c1	-6.8%	.	7.7%
CC1=C(C#N)C(c2ccc(O)cc2)C2=C(CCCC2=O)N1 (stereo unspecified)	-0.1%	-12.2%	0.2%
COC(=O)c1ccc([C@H]2Nc3ccc(S(=O)(=O)Nc4cccc(C)c4)cc3[C@H]3C=CC[C@H]32)cc1	?	.	25.1µM*
O=C(c1ccc(S(=O)(=O)N2CCCC2)cc1)N1CCCCC1	-8.0%	-6.4%	2.9%
Oc1ccccc1-c1cc(-c2ccco2)[nH]n1	-8.4%	?	?
CC(NC(=S)NC1CCCCC1)c1ccc(C(C)(C)C)cc1 (stereo unspecified)	-9.0%	-44.1%	-24.0%
COc1cccc(/C=C/C(=O)c2c(O)cc(C)oc2=O)c1O	-5.9%	-37.3%	-32.4%
CC(=O)N/C(=C/c1ccc2c(c1)OCO2)C(=O)NCc1ccccc1	2.7%	-13.0%	.
CCOC(=O)c1ccccc1NC(=O)CN1C(=O)CC(c2ccco2)Sc2ccccc21 (stereo unspecified)	15.0%	.	-2.6%
COc1ccc(OC)c(S(=O)(=O)NCC(c2cccs2)S(=O)(=O)c2ccc(F)cc2)c1 (stereo unspecified)	-0.4%	.	0.316µM*
Cc1[nH]c(SCC(=O)Nc2cc(S(C)(=O)=O)ccc2Cl)nc1Cc1ccccc1	3.4%	-9.6%	3.55µM*
N#CC(C#N)=C1C=CC=CN1/C(=C\c1ccco1)C(=O)c1ccccc1	-2.8%	-29.5%	2.82µM*
CN1C(=O)CC(N2CCC(c3nc4ccccc4[nH]3)CC2)C1=O (stereo unspecified)	?	-16.0%	89.1µM*
CCN(CC)S(=O)(=O)c1ccc2[nH]c(=O)cc(C(=O)Nc3ccc(C)c(S(=O)(=O)N(CC)CC)c3)c2c1	?	48.9%	-1.5%
O=C1CC(N2CCC(c3nc4ccccc4s3)CC2)C(=O)N1 (stereo unspecified)	?	-15.7%	-15.6%
C=CCc1cccc(/C=N/c2ncccc2O)c1O	?	-26.8%	28.2µM*
C/C=C\C(=O)Nc1cccc(C2=NOC3(C2)C[C@H](C(N)=O)N(C(=O)/C=C/CC)C3)c1 (stereo partly specified)	-6.1%	2.7%	-15.5%
COc1cc2c(cc1OC)C1O[C@](CCCCN3C(=O)c4ccccc4C3=O)(C2)Oc2c1c(=O)oc1ccccc21	?	-25.8%[11.4 µM]	-16.6%[22.9 µM]
O=S(=O)(c1ccccc1)c1nc(-c2ccco2)oc1N1CCOCC1	-1.0%	-18.0%	10.7%
SMILES	AmpC detergent	AmpC no deterg	Sm TGR inh
Cn1c(=O)c2[nH]c(-c3ccccc3)nc2n(C)c1=O	-9.8%	-19.3%	-10.4%
COc1ccc(CCNC(=O)C2CCN(C(=O)c3ccc(Br)cc3)CC2)cc1	-3.9%	86.9%	-0.1%
C=CCc1cccc(C=Nc2ccc(Br)cc2)c1O	-5.8%	-9.0%	0.0%
CC1(C)COC(c2cc([N+](=O)[O-])ccc2Cl)=N1	1.2%	-3.6%	-3.7%
Cc1ccc(S(=O)(=O)CCc2nnc(NC(=O)CCl)s2)cc1C	2.1%	-13.1%	5.01µM*
CC(C)c1ccc(C2CC(=O)c3cnc(NC(=O)c4ccco4)nc3C2)cc1 (stereo unspecified)	?	79.5%	-20.0%
CC(=O)N1CCN=C1SCc1cccc(F)c1	-8.7%	0.8%	2.6%
Cc1[nH]c2ccccc2c1C(Nc1nccs1)c1ccncc1 (stereo unspecified)	6.7%	-17.5%	39.8µM*
O=C(O)Cc1sc(N/N=C\c2ccncc2)nc1-c1ccccc1	3.8%	-18.5%	0.251µM*
CC1CCc2[nH]c3ccc(C(=O)N(C)CC(=O)Nc4ccccc4Br)cc3c2C1 (stereo unspecified)	-0.5%	28.2µM*	-0.3%
O=C1/C(=C/c2ccc(Cl)cc2)SC(=S)N1CCC(=O)N1CCCCC1CCO (stereo unspecified)	-0.6%	71.9%	-5.1%
Cc1ccc(NC(=O)CC2Sc3ccccc3NC2=O)c(C)c1 (stereo unspecified)	10.5%	.	-1.2%
Nc1c2c(nn1-c1ccc(F)cc1)CSC2	-0.1%	-28.7%	-10.0%
Cn1c2ccccc2c2nnc(SCC(=O)NCc3ccoc3)nc21	0.2%	-25.3%	.
CC(C)(C)NC(=O)CSc1ncccc1-c1nc2ccccc2[nH]1	?	-17.2%	-28.1%
c1ccc(CSc2ccc(-c3ccco3)nn2)cc1	-8.7%	-21.1%	22.4µM*
O=C(/C=C/c1ccc(Cl)cc1)c1ccc([N+](=O)[O-])o1	-0.1%	-17.0%	?
Cc1ccccc1-c1nc(CS(=O)CC(=O)NC2CCCC2)c(C)o1 (stereo unspecified)	3.3%	7.6%	0.0%
O=C(NC(=S)NCc1ccco1)c1ccccc1	2.2%	-44.1%	1.8%
Oc1ccc(Cl)cc1-c1cc(-c2ccco2)[nH]n1	-7.7%	-37.1%	44.7µM*
O=C(CSc1nnc(-c2cccc(F)c2)c(-c2cccc(F)c2)n1)NC1CCCCC1	7.6%	.	5.8%
O=C(Cc1ccccc1)N(Cc1cccnc1)c1nc2c(Cl)cccc2s1	-1.2%	.	-1.1%
Cc1ccc(NC2=C(NC(=O)c3ccccc3)C(=O)c3ccccc3C2=O)cc1Cl	0.7%	20µM*	1.58µM*
CCCCOC(=O)c1ccc(-n2nnc3c(sc4nc(C)cc(C)c43)c2=O)cc1	24.1%	.	23.7%
O=C(NC1CCCCC1)C(c1ccc(F)cc1)N(C(=O)c1csnn1)C1CCCC1 (stereo unspecified)	-0.8%	38.4%	0.0%
SMILES	AmpC detergent	AmpC no deterg	Sm TGR inh
C[C@H](CO)N1C[C@H](C)[C@@H](CN(C)S(=O)(=O)c2ccccc2)Oc2c(NS(=O)(=O)c3ccc(F)cc3)cccc2C1=O	.	166.4%	.
COc1ccc(CNCCSc2nnnn2-c2ccccc2)cc1	2.3%	.	-8.5%
CC(C)Cc1nc2ccccc2n1CCc1ccccc1	-16.7%	0.2%	7.9%
CCC1(CC)NC(=O)N(CC(=O)OC(C)C(=O)Nc2ccc(Cl)cn2)C1=O (stereo unspecified)	?	-1.0%	-1.5%
O=S(=O)(c1ccc(Br)cc1)c1nc(-c2cccs2)oc1SCc1ccc(F)cc1	11.4%	.	-7.7%
CCCC(=O)Nc1ccc(Cl)c(NC(=O)c2cccc(OC)c2)c1	-6.8%	-9.0%	8.91µM*

Screening results deposited in PubChem by National Center for Advancing Translational Sciences (NCATS).
